Measurements as given in paper PMC7819943, “Rice protein-binding microarrays: a tool to detect cis-acting elements near promoter regions in rice”.
In all, about 35,000 sequences were measured (“fluorescence intensity (a.u.)”: median about 10,000, highest 2% from about 52,000 on). The sample holds the highest values, similar sequences and a random draw of the others, so the mix is not that of the screen.

molecular target: T1, OsWOX13 (Oryza sativa, UniProt Q5QMM3 1-267); experiment: protein-binding microarray (RPBM); PBS, 2% BSA, 51.3 ng/ul salmon testes DNA, 50 uM zinc acetate, 200 nM TF, 25 C, 1 h; high values mean tight binding; settings: protein: recombinant; tags: N-terminal polyhistidine and DsRed monomer fusion (pET32a); label: CyDye5-dUTP incorporated in the synthesized complementary strand; 3' TTTTT single-stranded linker to array surface; dsDNA, one strand shown
T1 sequence: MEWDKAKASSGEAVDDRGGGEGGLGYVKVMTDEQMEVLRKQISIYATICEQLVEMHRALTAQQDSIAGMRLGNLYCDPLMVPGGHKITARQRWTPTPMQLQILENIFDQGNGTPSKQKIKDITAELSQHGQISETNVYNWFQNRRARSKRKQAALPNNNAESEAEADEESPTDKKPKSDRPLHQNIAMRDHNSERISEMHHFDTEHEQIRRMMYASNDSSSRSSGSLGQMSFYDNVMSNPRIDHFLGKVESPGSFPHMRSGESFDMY
Method in brief: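 Transcription factors were made in E. coli BL21-CodonPlus as N-terminal fusions to a polyhistidine tag and DsRed, then purified on Ni–NTA. After primer extension with Cy5-dUTP and blocking with 2% BSA, a custom Agilent array was exposed for 1 h at 25 °C to 200 nM protein in PBS, 2% BSA, salmon testes DNA and 50 µM zinc acetate. Washed arrays were scanned on an Axon 4000B, and the binding signal is per-feature fluorescence intensity in arbitrary units.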

| Sequence | binding signal |
| --- | --- |
| ATTAATTGATTGGATTGGTTGTGTGCATTATTTCATCTAACGGAGTCACCTAGTGCAG | 65200 fluorescence intensity (a.u.) |
| TTTAATTTGTTCATTAAAGACCTAAGAGCTAATAAACGGACGGAGTCACCTAGTGCAG | 23100 fluorescence intensity (a.u.) |
| GATTCCCTTCTTTTCTTTGGTTGATTTCTTTCTGTATTTCCGGAGTCACCTAGTGCAG | 5880 fluorescence intensity (a.u.) |
| GTGATCACCCTTTGATTGACCCGCACCCGCATCCCTTTCCCGGAGTCACCTAGTGCAG | 35500 fluorescence intensity (a.u.) |
| AGAGATCGATCGATTAATTAGCAACAAGCCAACGACAAGCCGGAGTCACCTAGTGCAG | 4950 fluorescence intensity (a.u.) |
| TCCTTGATTTCTCCCCTCTCTCTGTCATTTCTCTCTTCCTCGGAGTCACCTAGTGCAG | 13500 fluorescence intensity (a.u.) |
| ACTTGATTTCTCTGTTGGAAGATGGGTATATTTCGAGACCCGGAGTCACCTAGTGCAG | 17200 fluorescence intensity (a.u.) |
| ACTTTAATTAGTCGTGATCAATCAATCAATCTGAATCTGTCGGAGTCACCTAGTGCAG | 65100 fluorescence intensity (a.u.) |
| CAGTTAATTGAGTTGATGGCCACTCCTCTGCTGCTCGTCGCGGAGTCACCTAGTGCAG | 60700 fluorescence intensity (a.u.) |
| TCTGATTATTAATTATCACTTTATCAGTCTCCAACGTTTACGGAGTCACCTAGTGCAG | 40900 fluorescence intensity (a.u.) |
| CAGTTGATTGGCCGACGTTATGATATGGTAGCTGAATTAGCGGAGTCACCTAGTGCAG | 44100 fluorescence intensity (a.u.) |
| TCTAATTAGTAAACTGTAGTAGTGAGCAAATTGTACTAGACGGAGTCACCTAGTGCAG | 20900 fluorescence intensity (a.u.) |
| ACTTTTCAGTTACATCATCTCTAATTTCAATTGAAATCCACGGAGTCACCTAGTGCAG | 7120 fluorescence intensity (a.u.) |
| GTAGACTGATCACAATCTTTATTAGAATCGTTTAAGACACCGGAGTCACCTAGTGCAG | 6090 fluorescence intensity (a.u.) |
| TTCAATTGATATAGACACAGATCTATGTGATTCACTGACACGGAGTCACCTAGTGCAG | 21700 fluorescence intensity (a.u.) |
| CCCGATTGACAAGCTGACTCAGCATGGAGGGACCCACATGCGGAGTCACCTAGTGCAG | 37700 fluorescence intensity (a.u.) |
| GGGGATGGAAGGGTGATTGAGAGTAAGAATTGGAGGTGATCGGAGTCACCTAGTGCAG | 30000 fluorescence intensity (a.u.) |
| TTCTAATTAGATTTGATAAAGTACTAATATTCATTTTGGTCGGAGTCACCTAGTGCAG | 63100 fluorescence intensity (a.u.) |
| CTGTCAATCTGCATATATCTGTCTCTCTTACTCACTAACACGGAGTCACCTAGTGCAG | 8750 fluorescence intensity (a.u.) |
| TGGGCCTGATTAACATGTGCTGTAGAATCGTACAACTGTGCGGAGTCACCTAGTGCAG | 7530 fluorescence intensity (a.u.) |
| AGTATAATGACTGTTAGATCTCCATAAAACTGGCCACAAACGGAGTCACCTAGTGCAG | 3510 fluorescence intensity (a.u.) |

| Sequence | binding signal |
| --- | --- |
| GGACGTATATATACATTGATTAATACCAAATCCTCAGCACCGGAGTCACCTAGTGCAG | 4520 fluorescence intensity (a.u.) |
| ATTGAATAATCAAAATTTCAATCTTTGATCGATGAGGTATCGGAGTCACCTAGTGCAG | 12100 fluorescence intensity (a.u.) |
| ATAGATAGATAGATAGATAGATAGATTGATCGATCGATCGCGGAGTCACCTAGTGCAG | 55400 fluorescence intensity (a.u.) |
| CAACAGATTAATGACATGTCAACAGCTGCATGCTCTAGCTCGGAGTCACCTAGTGCAG | 14200 fluorescence intensity (a.u.) |
| TACTAATCATAGACTAATTAGGCTCAAAAGATTCGTCTCACGGAGTCACCTAGTGCAG | 31300 fluorescence intensity (a.u.) |
| GACTAATTAATAATTAGTTAATTGACTAATCAGGATAATTCGGAGTCACCTAGTGCAG | 46800 fluorescence intensity (a.u.) |
| GGCCAGTAATTAACCATATTTATCATTTAAACTACTCAGTCGGAGTCACCTAGTGCAG | 9040 fluorescence intensity (a.u.) |
| TCAGCTAATCAGCTAACTGGTCCTTTTCCTACTTCCCTTGCGGAGTCACCTAGTGCAG | 8010 fluorescence intensity (a.u.) |
| TCCATTTATCCCGATAATTTGTACTACATTTGTATAGGCCCGGAGTCACCTAGTGCAG | 5670 fluorescence intensity (a.u.) |
| AGTGGCTGCCGAATTAATTGGATCGCGTGCTGCGTGCGTGCGGAGTCACCTAGTGCAG | 5740 fluorescence intensity (a.u.) |
| ATCAATCACTACTGCATATTACTATAATCTCCTCTATACTCGGAGTCACCTAGTGCAG | 5200 fluorescence intensity (a.u.) |
| TTGCTGATTGTGAATGGTGGGTGCAAGGATACACTTTTCGCGGAGTCACCTAGTGCAG | 23900 fluorescence intensity (a.u.) |
| GATAATTCTTATGTTACTGACTAATATGATAGTACTGAGTCGGAGTCACCTAGTGCAG | 5770 fluorescence intensity (a.u.) |
| GAAAATTATGTACATCCTCCGCTTAAAGATGACTATGAATCGGAGTCACCTAGTGCAG | 4540 fluorescence intensity (a.u.) |
| TCATTGATTGATTGGTACTACTACTGCTAGAAGAAAAGGCCGGAGTCACCTAGTGCAG | 55200 fluorescence intensity (a.u.) |
| ATAATTAGACTTCTTGTTGCCTTCACCTATTTTAACACATCGGAGTCACCTAGTGCAG | 13000 fluorescence intensity (a.u.) |
| CCGCAATTATTGGCCCTTAATTGTGAGGTTAATCCGTGGCCGGAGTCACCTAGTGCAG | 60900 fluorescence intensity (a.u.) |
| TATTTTGTAATCATTTGTTTTATATTTGAATTCCTGTCAGCGGAGTCACCTAGTGCAG | 3710 fluorescence intensity (a.u.) |
| AGCTCTGATTGAATTAGCTAATTATGGTTGCACGTCTAAGCGGAGTCACCTAGTGCAG | 59600 fluorescence intensity (a.u.) |
| ACAATCTTATAGCTAATTTATTATATATGTTAGCTTTAAGCGGAGTCACCTAGTGCAG | 4320 fluorescence intensity (a.u.) |
| TAAAATAAATCAAATTAATACAAGTGAGATATCTTAGTAACGGAGTCACCTAGTGCAG | 6480 fluorescence intensity (a.u.) |
